Results reported in PubChem BioAssay AID588722 (National Center for Advancing Translational Sciences (NCATS), 2011).
Calls of active or inactive are those of the source.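 How the source made its calls: active means potency under 20 µM; inactive means the rest.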

assay: High Content Assay for Compounds that inhibit the Assembly of the Perinucleolar Compartment:Cell Migration; details: PC3M cell invasion in 3D collagen microchannel, Hoechst imaging
Excerpt: The perinucleolar compartment (PNC) is a non-membrane-bound nuclear subdomain that is associated with but structurally distinct from the nucleolus. The PNC is a heritable trait, in which the number of PNCs per cell in daughter cells often mimics that of their mother cells. The PNC is heterogeneous in shape, is stable through interphase, disassembles during mitosis, and reassembles in early G1. The PNC is concentrated with newly synthesized RNA polymerase III (pol III) RNAs (MRP RNA, RNAse P H1 RNA, hY RNAs[hY1, 2, 5], Alu RNA, and SRP [7SL] RNA) and RNA binding proteins (nucleolin, PTB, CUG-BP, KSRP, Raver1, Raver2, and Rod). […] In collaboration between Sui Huang from Northwestern University and the NCGC, a high content assay was developed and screened. The hits were then tested in follow-up assays. High-content tumor cell migration assays in 3-dimensional extracellular matrices are powerful tools for modeling and understanding the biology of this critical step in the process of metastasis. However, most of the available methods are not amenable to the throughput required by studies of comparative pharmacology or small scale screening. For this reason, we worked with BellBrook Labs(R) to test our compounds in their automated high-content tumor cell invasion assays.[35] A standard screening-sized plate with an array of embedded microchannels was designed and constructed from common thermoplastics. NIH Chemical Genomics Center [NCGC] NIH Molecular Libraries Probe Centers Network [MLPCN] MLPCN Grant: MH082371 Assay Submitter (PI): Sui Huang, Northwestern University, Feinberg School of Medicine, Cell and Molecular Biology, Chicago, Illinois.
PC3M cells were tested for invasion through 3D fibrillar collagen in the Iuvo Single Microchannel Plate, in the presence of varying levels of test compounds. Channels were prefilled with 820 nL of 3-dimensional type I collagen at 1 mg/mL, through the input port. Following gelation, 2,000 PC3M cells were seeded into the output port using growth media (RPMI + 10% FBS with antibiotics) in a volume of 5 microL. Cells were incubated in a 37 masculineC incubator inside a humidified container to control evaporation (Bioassay dish, Corning). Media including test compounds was changed daily for 5 days. At the end of the assay, cells were fixed and stained with Hoechst 33342, then imaged with 4x objective under epifluorescence. Under these conditions, we can reliably identify cells across the 140 microm height range of the microchannel. Test compounds were serially diluted by a factor of 3, to produce 10 concentrations ranging from 50 or 100 microM to 2.5 nM.

SMILES	Potency	outcome
Cc1oc(-c2ccccc2Cl)nc1CSCC(=O)N1CCCC1	6.2 µM (active)	
COc1ccc(-n2c(SC(C)C(=O)Nc3ncc(Cl)cc3Cl)nc3ccccc32)cc1 (stereo unspecified)		inactive
COc1ccc(-c2nc(NC(=O)c3n[nH]c(=O)c4ccccc34)sc2C)cc1	3.8 µM (active)	
CN1c2ccccc2C(C)(C)C12CC(c1ccc(Cl)c(S(=O)(=O)N3CCCC3)c1)=NO2 (stereo unspecified)	3.2 µM (active)	
CCOC(=O)Cn1c(-c2nonc2NC(=O)c2ccccc2F)nc2ccccc21		inactive
Cc1c(NC(=O)COC(=O)c2cc(-c3ccc(-c4ccccc4)cc3)nc3ccccc23)c(=O)n(-c2ccccc2)n1C	0.117 µM (active)	
COC(=O)c1c(-c2ccccc2)csc1NC(=O)c1c(-c2ccccc2)noc1C		inactive
CSc1nnc2c3ccccc3n(CCc3ccccc3)c2n1	4.3 µM (active)	
CCN(CC)C(=O)N1c2ccccc2C=Cc2ccccc21	2.1 µM (active)	
O=C(Nc1cccnc1)c1cccs1	1.6 µM (active)	
N=c1c2c(-c3ccccc3)c(-c3ccccc3)n(Cc3ccccc3)c2ncn1CCCO	11.5 µM (active)	
